Results filed as inconclusive are left out. Calls of active or inactive are those of the source. Unless noted, the rule behind the calls is not given here.
Experiments:
[1] = GFP-Q80 aggregate reduction, neuronal-like cells, cell-based, NGF-treated PC12, GFPQ80 (AID 1614); settings: PC12 NGF-treated GFP-polyQ80 inclusion reduction;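 note: lower means fewer inclusions and 0 means no inclusions at all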
[2] = compounds altering circadian rhythm period length – cell-based, LOPAC library, luminescence reporter (AID 2774); settings: circadian reporter cells, at 7 µM, actives lie on both sides;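 note: values are relative to mean of DMSO wells on each plate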
[3] = test system: Hepatitis C virus NS3 helicase; test: blockers of NS3h binding to ssDNA – biochemical, fluorescence polarization, LOPAC1280 library, primary screen (AID 687035; in the data active = inhibition above about 37%); settings: Purified HCV NS3 helicase, Cy5-dT15 ssDNA binding fluorescence polarization; stronger effect = higher value; concentration not given here
[4] = compounds altering Cy5-DNA-NS3h complex signal – biochemical, LOPAC1280, artefact control for HCV NS3 helicase inhibitor project (AID 687037); settings: Cy5-DNA-NS3h complex fluorescence interference counterscreen
[5] = test system: Neuropilin-2 / VEGF-C interaction (human); test: small molecules blocking Neuropilin-2/VEGF-C interaction – biochemical, microplate binding format, z-score (AID 743281); settings: microplate NRP2/VEGF-C binding assay; stronger effect = lower value
[6] = test system: Aerobactin synthetase IucA (Klebsiella pneumoniae); test: inhibition of K. pneumoniae IucA enzyme – biochemical, Tocris library, absorbance (AID 1345561); settings: purified IucA enzyme assay, absorbance (OD) read-out; stronger effect = lower value;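 tested at 8 µM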;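 note: 100% = enzyme without compound and 0% = no enzyme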
[7] = viability loss in pontine glioma line – cell-based, SU-DIPG-XVII, MIPE5.0, CellTiter-Glo, qHTS, dose response (AID 1347060; cut-off not given, nearly all actives have AC50 up to about 26 µM;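 for AC50: cells exposed to compound for 48 hours before viability readout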); settings: CellTiter-Glo ATP luminescence
[8] = viability loss in pontine glioma line – cell-based, SU-DIPG-IV, MIPE4.0, CellTiter-Glo, qHTS, dose response (AID 1347063; cut-off not given, nearly all actives have AC50 up to about 30 µM;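 note: compound exposure lasted 48 hours before the viability readout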); settings: CellTiter-Glo ATP luminescence
[9] = viability loss in pontine glioma line – cell-based, SU-DIPG-XIII, MIPE5.0, CellTiter-Glo, qHTS, dose response (AID 1347064; cut-off not given, nearly all actives have AC50 up to about 23 µM;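 for AC50: cells exposed to compound for 48 hours before the viability read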); settings: CellTiter-Glo ATP luminescence
[10] = viability loss in pontine glioma line – cell-based, SU-DIPG-XXV, MIPE5.0, CellTiter-Glo, qHTS, dose response (AID 1347065; cut-off not given, nearly all actives have AC50 up to about 26 µM;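 note: cells exposed to compound for 48 hours before ATP readout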); settings: CellTiter-Glo ATP luminescence
[11] = growth inhibition of DIPG cells – cell-based, MIPE4.0 library, CellTiter-Glo luminescence, qHTS (AID 1347066; cut-off not given, nearly all actives have AC50 up to about 30 µM;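 note: cells exposed to compound for 48 hours before readout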); settings: SU-DIPG-VI viability, CellTiter-Glo ATP luminescence
[12] = growth inhibition of DIPG cells – cell-based, MIPE5.0 library, qHTS (AID 1347068; cut-off not given, nearly all actives have IC50 up to about 30 µM); settings: SU-DIPG-XXV viability
[13] = blockers of cellular phospholipid synthesis – cell-based, LOPAC library, screen 4, primary screen (AID 1347384); settings: animal cells, phospholipid biosynthesis inhibition screen; at 10 µM
[14] = molecular target: ATP-dependent translocase ABCB1 (Homo sapiens) (UniProt P08183); test: P-glycoprotein substrate transport blockade – cell-based (AID 377; in the data active = fluorescence slope change above about 50%); settings: MDR1-expressing cells, fluorescent substrate accumulation slope; stronger effect = higher value; concentration not given here
Sequence of ATP-dependent translocase ABCB1 (Homo sapiens) (P08183 whole entry, looked up): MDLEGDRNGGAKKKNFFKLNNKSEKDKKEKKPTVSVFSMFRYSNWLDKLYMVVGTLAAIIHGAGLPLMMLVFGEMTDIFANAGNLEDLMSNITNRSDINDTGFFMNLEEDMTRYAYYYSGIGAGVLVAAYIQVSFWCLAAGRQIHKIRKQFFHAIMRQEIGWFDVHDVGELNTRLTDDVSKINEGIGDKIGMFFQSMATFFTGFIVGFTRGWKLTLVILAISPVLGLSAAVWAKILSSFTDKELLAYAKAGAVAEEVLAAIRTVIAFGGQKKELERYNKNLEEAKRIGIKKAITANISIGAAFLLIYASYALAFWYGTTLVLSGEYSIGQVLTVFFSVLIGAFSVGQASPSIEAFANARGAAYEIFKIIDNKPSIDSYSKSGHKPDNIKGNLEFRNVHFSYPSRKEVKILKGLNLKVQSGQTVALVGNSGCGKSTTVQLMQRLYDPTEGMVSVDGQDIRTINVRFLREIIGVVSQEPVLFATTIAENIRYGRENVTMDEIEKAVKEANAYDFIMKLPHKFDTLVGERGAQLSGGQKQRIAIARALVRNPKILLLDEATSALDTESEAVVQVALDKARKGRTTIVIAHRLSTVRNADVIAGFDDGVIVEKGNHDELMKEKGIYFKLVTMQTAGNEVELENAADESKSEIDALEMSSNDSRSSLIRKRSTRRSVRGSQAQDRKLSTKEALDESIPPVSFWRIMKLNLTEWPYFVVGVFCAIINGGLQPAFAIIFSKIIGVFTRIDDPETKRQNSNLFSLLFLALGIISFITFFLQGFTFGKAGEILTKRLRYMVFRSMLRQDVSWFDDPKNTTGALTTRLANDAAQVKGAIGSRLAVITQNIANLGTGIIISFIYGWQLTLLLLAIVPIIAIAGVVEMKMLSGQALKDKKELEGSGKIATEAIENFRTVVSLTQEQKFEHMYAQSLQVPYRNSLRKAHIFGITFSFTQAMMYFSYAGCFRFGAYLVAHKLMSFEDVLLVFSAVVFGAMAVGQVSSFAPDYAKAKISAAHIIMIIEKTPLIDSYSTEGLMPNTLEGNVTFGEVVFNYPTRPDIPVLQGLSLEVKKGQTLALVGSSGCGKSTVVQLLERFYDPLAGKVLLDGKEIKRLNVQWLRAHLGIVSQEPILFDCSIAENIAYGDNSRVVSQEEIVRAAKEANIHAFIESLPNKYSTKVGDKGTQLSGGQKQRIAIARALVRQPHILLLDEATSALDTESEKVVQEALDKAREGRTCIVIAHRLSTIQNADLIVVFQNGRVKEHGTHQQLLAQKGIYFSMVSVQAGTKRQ

[15] = JHH-DIPG-1 glioma cell viability, MIPE5.0 library, CellTiter-Glo luminescence, qHTS (AID 1347067; cut-off not given, nearly all actives have AC50 up to about 26 µM;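 note: cells exposed to compound for 48 hours before readout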); settings: JHH-DIPG-1 glioma viability, CellTiter-Glo ATP luminescence
[16] = compounds altering HSF1 focus formation in cells – imaging, Selleck Cancer Library (AID 1347162; in the data active = plate-normalised HSF1 focus index below about 0.46); settings: human cells, HSF1 nuclear foci imaging, at 10 µM; SSMD: measured here: HSF1 foci SSMD mean; cell count: measured here: cell number; plate-normalised HSF1 focus index: stronger effect = lower value
[17] = viability loss in pontine glioma line – cell-based, SU-DIPG-XIII, MIPE4.0, CellTiter-Glo, qHTS, dose response (AID 1347061; cut-off not given, nearly all actives have AC50 up to about 37 µM;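 note: cells exposed to compound for 48 hours before readout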); settings: CellTiter-Glo ATP luminescence
[18] = viability loss in pontine glioma line – cell-based, JHH-DIPG-1, MIPE4.0, CellTiter-Glo, qHTS, dose response (AID 1347062; cut-off not given, nearly all actives have AC50 up to about 27 µM;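 for AC50: cells exposed to compound for two days before readout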); settings: JHH-DIPG-1 viability, CellTiter-Glo ATP luminescence

Cc1c(OCC(F)(F)F)ccnc1CS(=O)c1nc2ccccc2[nH]1 (stereo unspecified)
inactive: period change [2] -0.035 h | inhibition [3] -2% | fluorescence ratio (interference) [4] 1 | z-score [5] 0.0966 | remaining activity [6] 87.5% | outcome [7] | outcome [8] | outcome [9] | outcome [10] | outcome [11] | outcome [12] | outcome [13]
2: inclusion score [1]

CCCN1C[C@H](CSC)C[C@@H]2c3cccc4[nH]cc(c34)C[C@H]21
active: fluorescence slope change [14] 72.8%
2: inclusion score [1]
inactive: period change [2] 0.02 h | inhibition [3] -6% | fluorescence ratio (interference) [4] 1 | outcome [13]

CCOC(=O)C1=C(COCCN)NC(C)=C(C(=O)OC)C1c1ccccc1Cl (stereo unspecified)
inactive: z-score [5] -0.363 | remaining activity [6] 107%

C[C@@H]1C[C@H]2[C@@H]3CCC4=CC(=O)C=C[C@]4(C)[C@@]3(F)[C@@H](O)C[C@]2(C)[C@@]1(O)C(=O)CO
6940: cell count [16]
inactive: outcome [7] | outcome [9] | outcome [10] | outcome [15] | outcome [12] | plate-normalised HSF1 focus index [16] 1.08
1.52: SSMD [16]

CCN(CC)C(=S)SSC(=S)N(CC)CC
active: fluorescence slope change [14] 81.8% | AC50 [7] 0.934 µM | AC50 [17] 0.0105 µM | AC50 [18] 0.00935 µM | AC50 [8] 0.0209 µM | AC50 [9] 0.934 µM | AC50 [10] 0.833 µM | AC50 [11] 0.00372 µM | AC50 [15] 0.934 µM
inactive: period change [2] -0.07 h | inhibition [3] -3% | fluorescence ratio (interference) [4] 1 | z-score [5] -0.138 | outcome [12] | outcome [13]

O=C(c1ccccc1)c1ccc2n1CCC2C(=O)O (stereo unspecified)
active: AC50 [17] 8.33 µM
2: inclusion score [1]
inactive: period change [2] -0.025 h | inhibition [3] -3% | fluorescence ratio (interference) [4] 1 | z-score [5] -0.0903 | outcome [7] | outcome [18] | outcome [8] | outcome [9] | outcome [10] | outcome [11] | outcome [15] | outcome [12] | outcome [13]

CNCCCC12CCC(c3ccccc31)c1ccccc12
active: fluorescence slope change [14] 137% | AC50 [18] 20.9 µM | AC50 [10] 23.5 µM
inactive: period change [2] 2.03 h | inhibition [3] -6% | fluorescence ratio (interference) [4] 0.9 | z-score [5] -0.344 | remaining activity [6] 112% | outcome [11] | outcome [12] | outcome [13]

NC(N)=NC(=O)c1nc(Cl)c(N)nc1N
2: inclusion score [1]
inactive: period change [2] 0.02 h | inhibition [3] 1% | fluorescence ratio (interference) [4] 0.9 | z-score [5] -0.147 | remaining activity [6] 101% | outcome [7] | outcome [18] | outcome [9] | outcome [10] | outcome [11] | outcome [15] | outcome [12] | outcome [13]
active: AC50 [17] 14.8 µM

C[C@]12C=CC(=O)C=C1CC[C@@H]1[C@@H]2[C@@H](O)C[C@@]2(C)[C@H]1CC[C@]2(O)C(=O)CO
inactive: outcome [7] | outcome [17] | outcome [18] | outcome [9] | outcome [15]

CN(C)CCN(Cc1ccccc1)c1ccccn1
inactive: z-score [5] -0.192
2: inclusion score [1]

COc1ccc2c(c1)c(CC(=O)O)c(C)n2C(=O)c1ccc(Cl)cc1
inactive: period change [2] 0.07 h | inhibition [3] -5% | fluorescence ratio (interference) [4] 1 | z-score [5] 0.68 | remaining activity [6] 120% | outcome [7] | outcome [10] | outcome [11] | outcome [15] | outcome [12]
2: inclusion score [1]
active: fluorescence slope change [14] 95% | AC50 [17] 18.7 µM

OCCN(CCO)c1nc(N2CCCCC2)c2nc(N(CCO)CCO)nc(N3CCCCC3)c2n1
inactive: period change [2] -0.245 h | inhibition [3] -2% | fluorescence ratio (interference) [4] 1 | remaining activity [6] 98% | outcome [18] | outcome [13]
2: inclusion score [1]
active: AC50 [17] 20.9 µM | AC50 [10] 18.6 µM

CC1(C)O[C@@H]2C[C@H]3[C@@H]4CCC5=CC(=O)C=C[C@]5(C)[C@@]4(F)[C@@H](O)C[C@]3(C)[C@]2(C(=O)CO)O1
inactive: outcome [7] | outcome [17] | outcome [8] | outcome [9] | outcome [10] | outcome [11] | outcome [15] | outcome [12]

C[C@@H]1CC(=O)NN=C1c1ccc(NN=C(C#N)C#N)cc1
active: AC50 [8] 23.5 µM | AC50 [9] 18.6 µM | AC50 [10] 9.34 µM

CC(=O)OCC(=O)[C@@]1(O)CC[C@H]2[C@@H]3CCC4=CC(=O)CC[C@]4(C)[C@H]3C(=O)C[C@@]21C
inactive: period change [2] -0.03 h | inhibition [3] -3% | fluorescence ratio (interference) [4] 0.9 | outcome [17] | outcome [18] | outcome [8] | outcome [10] | outcome [11] | outcome [15] | outcome [12] | outcome [13]

Reference: PubChem BioAssay
